Results taken from the supplement of paper PMC6555819.

Test system: VDR:RXRa (NR concentration 270 nM, RXRa partner concentration 90 nM)
Assay: PBM binding z-score (relative to random genomic background probes); higher = stronger binding; sequences stand for … in GC…GCGATTGACAGCGTAGAATGAAGG
Description: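 Protein-binding microarray (Agilent 4x180K custom design, double-stranded 60-nt probes: 5' GC cap, 34-nt variable region, 24-nt constant primer region; full probe sequence given). Purified or IVT nuclear receptor:RXRα heterodimers (3:1 NR:RXRα, mostly 270:90 nM) or homodimers were incubated for 1 h in PBS with 2% milk and no ligand, then detected with Alexa488 antibodies. Fluorescence from o1-orientation probes (~5 replicates averaged) was converted to z-scores against 500 random hg19 background probes. Variable regions are seed direct-repeat (DR0–DR5) sites, all their single-nucleotide variants and half-site ablations.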

| Sequence | PBM binding z-score |
| --- | --- |
| TCTTGTAGATCAAGCAAGTTAAGAAAGCCTGAGT | 0.328 |
| CGTCCAAGGTCATAGGAAGTCAGTGAAGACAGAT | 4.21 |
| CGAACTTGGTCATTGACAGGACAGTGAATAGTAA | 0.0642 |
| TCTATTAGCTGATTAGGGCAACCGAAACAGCGGA | 0.11 |
| CAAATTAGGTCACAGAGGTCAAAGTCCGTGCGTA | 8.12 |
| ATATGTAGGTTAAGGGTCCTTCAGGTTGGTTCGC | 1.67 |
| ATCTCTAGGTAAGACTCAGTTCAGTTAAGAACGC | 1.12 |
| TTACCAAGGTGAAGATCGTTGATCCCTCTGTAGA | -0.031 |
| CCTAGTTGGCCAGGAGGTCACACACCGGATATGA | 3.63 |
| CTCGAAAGGTCGGTTGAGCTGAGTATACGGATAA | 0.528 |
| AGATCGAGGGCACGCTGAGTTGATAGCAGAGTAG | 1.85 |
| TTACCAAGGTGAAGGTCGTTCATCCCTCTGTAGA | 1.74 |
| AATACAGGGTCATCGTAGGCCAGAGCACGCACAG | 5.2 |
| TAGCCTAGGTCATGGGGGCCAGTATAGTGTCGGC | 5.43 |
| ATCTCTAGGTAACCAACTTCAGTGAATGCCGAAC | 0.0615 |
| TGAGTGAGGTTATAAGATCAGGGAACGTTGCAAA | 0.806 |
| CAAACTAGGACACAGAGGTCAAAGTCCGTGCGTA | 5.69 |
| TCTATCAGTTGATTAGGGCAACCGAAACAGCGGA | 0.419 |
| ACAATTAGTTGACTTAGGGCAACCGATACGACGC | 0.376 |
| TCTCGGAGAACACGAAAGGTCAGAGCTCGACATC | 2.22 |

| Sequence | PBM binding z-score |
| --- | --- |
| AGACTGAGGTTATTAAGATCAGGGAATTGCGGTC | 2.39 |
| CCGACAGGGGCAGAAAGGTTACCATACCATCCGG | 1.75 |
| GCAGACAGGTGAAACGCTGGTAACTCAGGGTGGC | -0.466 |
| GCTATTAGTTGAAAGGGCAACAGAATGATTCTCG | 0.688 |
| CGAACTAGGTCATTGACAGGACAGTGCATAGTAA | 2.5 |
| ATATGTAGGTTATATCCGGGTCATTCAGGCTATG | 4.11 |
| CCTGCTAGGTCAATGGTCATCTAAAGCAGCTCGC | 1.31 |
| CCGAGTAGGTTATGGGGCATTTAGGCAACGGTGA | -0.0639 |
| CTCGAACGGTCGTGCTCAGGTGAGTATACCAAAC | -0.344 |
| CGTCAAAGTTCAACTAAGGTAACGTGAAGCACGC | 4.37 |
| GCTAGCAGGCCATTTGGGTCCCTCAATGACGGGC | -0.73 |
| CCTACTGGGCCAAAGGTCATTGCTTCCAATGCTC | 4.47 |
| CAAACTCGGTCAAGAGGTCAAAGTCCGCTTCCCG | 5.41 |
| CCTACTGGGCCAAGGTCATTTATCAGTCAAAGCA | 3.13 |
| ACTCGGAGGACACAGGTCAGAGCTACGCCAGTGA | 0.834 |
| CATACAGGATCAGCTAGGCCAGAGTAGGGACGGC | -0.514 |
| TCTTGTAGATCAACAGGAGGGTAAGAAAGATCGA | 0.029 |
| ATCGGAAGGTCGACGAGGTGAGTATACACCGTTT | 3.87 |
| CGAACTAGGTCATCCGGGACAGTGAATACATTGA | 4.04 |
| CGTCCAAGATCAGAGAGGTCAGTGAATGCCGAGT | 3.82 |
